# Results: the supplement of paper PMC10037445
# The full ranking holds about 2,900 compounds; the median of “NF-kB SEAP reporter activity, fold change vs agonist alone” is about 0.99, and the highest 2% start at about 2.6. This excerpt belongs to a sample that is enriched for the highest values.
# Assays:
# [1] = system: RAW-Dual; assay: NF-kB SEAP reporter activity, fold change vs agonist alone; cytotoxicity flag (confluency mask): not cytotoxic; higher = enhanced NF-kB activity
# In short: (§1)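 Cytotoxic wells were those whose IncuCyte confluency was below 70% of agonist controls in both mask sets. The cells were RAW-Dual macrophages at 50,000 cells/well in DMEM on 384-well plates, dosed with 50 nL of library stock by pin tool, stimulated with a PRR agonist 1 h later, and kept at 37 °C, 5% CO2 for 20 hours. IRF and NF-κB reporter activity, as fold change over agonist-alone wells, came from supernatant read by QuantiLuc luminescence and QuantiBlue absorbance, respectively.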
# [2] = system: RAW-Dual; assay: NF-kB SEAP reporter activity, fold change vs agonist alone; higher = enhanced NF-kB activity
# In short: as §1
# [3] = agonist: ODN 1826 (TLR9) 0.5 ug/mL
# [4] = agonist: Pam2CSK4 (TLR2/6) 0.1 ug/mL
# [5] = agonist: Pam3CSK4 (TLR2/1) 0.1 ug/mL
# [6] = library stock concentration (final ~1000-fold dilution): 10 mM, cytotoxicity flag (confluency mask): not cytotoxic, agonist: Imiquimod (TLR7) […]
# [7] = library stock concentration (final ~1000-fold dilution): 10 mM, cytotoxicity flag (confluency mask): not cytotoxic, agonist: MPLA (TLR4) […]
# [8] = library stock concentration (final ~1000-fold dilution): 2 mM, cytotoxicity flag (confluency mask): not cytotoxic, agonist: Imiquimod (TLR7) […]
# [9] = library stock concentration (final ~1000-fold dilution): 2 mM, cytotoxicity flag (confluency mask): not cytotoxic, agonist: MPLA (TLR4) […]
smiles,measurement,setting,value
Cc1cc2ncc(C(=O)NCC(C)(C)NCC(=O)N3CCCC3C#N)cn2n1 (configuration not stated) (library stock concentration (final ~1000-fold dilution): 10 mM),NF-kB SEAP reporter activity,[1]; agonist: LPS (TLR4) 0.1 ug/mL,1.57
same,NF-kB SEAP reporter activity,[1]; [3],0.997
same,NF-kB SEAP reporter activity,[1]; [4],0.911
same,NF-kB SEAP reporter activity,[1]; [5],0.96
Cc1cc2ncc(C(=O)NCC(C)(C)NCC(=O)N3CCCC3C#N)cn2n1 (configuration not stated),NF-kB SEAP reporter activity,[2]; [6],0.977
same,NF-kB SEAP reporter activity,[2]; [7],1.04
COc1ccccc1Nc1nc(-c2sc(NC(C)=O)nc2C)cs1 (library stock concentration (final ~1000-fold dilution): 10 mM),NF-kB SEAP reporter activity,[1]; agonist: LPS (TLR4) 0.1 ug/mL,0.496
same,NF-kB SEAP reporter activity,[1]; [3],0.464
same,NF-kB SEAP reporter activity,[1]; [4],0.318
same,NF-kB SEAP reporter activity,[1]; [5],0.245
COc1ccccc1Nc1nc(-c2sc(NC(C)=O)nc2C)cs1,NF-kB SEAP reporter activity,[2]; [6],0.623
same,NF-kB SEAP reporter activity,[2]; [7],0.687
CC(C)(OC1OC(CO)C(O)C(O)C1O)C1Cc2cc3ccc(=O)oc3cc2O1 (configuration not stated) (library stock concentration (final ~1000-fold dilution): 10 mM),NF-kB SEAP reporter activity,[1]; agonist: LPS (TLR4) 0.1 ug/mL,1.14
same,NF-kB SEAP reporter activity,[1]; [3],1.31
same,NF-kB SEAP reporter activity,[1]; [4],1.27
same,NF-kB SEAP reporter activity,[1]; [5],1.48
CC(C)(OC1OC(CO)C(O)C(O)C1O)C1Cc2cc3ccc(=O)oc3cc2O1 (configuration not stated),NF-kB SEAP reporter activity,[2]; [6],1.21
same,NF-kB SEAP reporter activity,[2]; [7],1.19
Cl.O=C1C2CCCCC2C(=O)N1CCCCN1CCN(c2nsc3ccccc23)CC1 (configuration not stated),NF-kB SEAP reporter activity,[2]; [7],0.868
Cl.O=C1C2CCCCC2C(=O)N1CCCCN1CCN(c2nsc3ccccc23)CC1 (configuration not stated) (library stock concentration (final ~1000-fold dilution): 10 mM),NF-kB SEAP reporter activity,[1]; agonist: LPS (TLR4) 0.1 ug/mL,0.671
same,NF-kB SEAP reporter activity,[1]; [3],0.536
same,NF-kB SEAP reporter activity,[1]; [4],0.848
same,NF-kB SEAP reporter activity,[1]; [5],0.888
Cc1n[nH]c2ccc(-c3cncc(OCC(N)Cc4ccccc4)c3)cc12 (configuration not stated),NF-kB SEAP reporter activity,[2]; [6],0.904
same,NF-kB SEAP reporter activity,[2]; [7],0.967
Cc1n[nH]c2ccc(-c3cncc(OCC(N)Cc4ccccc4)c3)cc12 (configuration not stated) (library stock concentration (final ~1000-fold dilution): 10 mM),NF-kB SEAP reporter activity,[1]; agonist: LPS (TLR4) 0.1 ug/mL,0.198
same,NF-kB SEAP reporter activity,[1]; [3],0.962
same,NF-kB SEAP reporter activity,[1]; [4],0.447
same,NF-kB SEAP reporter activity,[1]; [5],1.01
C=CC1(C)CC(OC(=O)CSCCN(CC)CC)C2(C)C(C)CCC3(CCC(=O)C32)C(C)C1O.O=C(O)/C=C/C(=O)O (configuration not stated),NF-kB SEAP reporter activity,[2]; [7],1.13
C=CC1(C)CC(OC(=O)CSCCN(CC)CC)C2(C)C(C)CCC3(CCC(=O)C32)C(C)C1O.O=C(O)/C=C/C(=O)O (configuration not stated) (library stock concentration (final ~1000-fold dilution): 10 mM),NF-kB SEAP reporter activity,[1]; agonist: LPS (TLR4) 0.1 ug/mL,1.37
same,NF-kB SEAP reporter activity,[1]; [3],0.712
same,NF-kB SEAP reporter activity,[1]; [4],0.821
same,NF-kB SEAP reporter activity,[1]; [5],0.841
O=C(/C=C/N1CC2CC1CN2c1ccccn1)c1ccccc1O (configuration not stated),NF-kB SEAP reporter activity,[2]; [6],0.829
same,NF-kB SEAP reporter activity,[2]; [7],1.03
O=C(/C=C/N1CC2CC1CN2c1ccccn1)c1ccccc1O (configuration not stated) (library stock concentration (final ~1000-fold dilution): 10 mM),NF-kB SEAP reporter activity,[1]; agonist: LPS (TLR4) 0.1 ug/mL,1.01
same,NF-kB SEAP reporter activity,[1]; [3],0.735
same,NF-kB SEAP reporter activity,[1]; [4],1.02
same,NF-kB SEAP reporter activity,[1]; [5],1.39
CCN(CC)CCCCC(NC(=O)C(CC(C)C)NC(=O)C(C)NC(=O)C(Cc1ccccc1)NC(=O)c1ccc(C(C)(C)C)cc1)C(=O)NC(CO)C(=O)OC (configuration not stated) (library stock concentration (final ~1000-fold dilution): 10 mM),NF-kB SEAP reporter activity,[1]; agonist: LPS (TLR4) 0.1 ug/mL,0.99
same,NF-kB SEAP reporter activity,[1]; [3],0.888
same,NF-kB SEAP reporter activity,[1]; [4],0.898
same,NF-kB SEAP reporter activity,[1]; [5],1.1
COC(=O)C(CCSC)NC(=O)c1ccc(NCC(N)CS)cc1-c1ccccc1.Cl (configuration not stated) (library stock concentration (final ~1000-fold dilution): 10 mM),NF-kB SEAP reporter activity,[1]; agonist: LPS (TLR4) 0.1 ug/mL,1.38
same,NF-kB SEAP reporter activity,[1]; [3],1.56
same,NF-kB SEAP reporter activity,[1]; [4],1.16
same,NF-kB SEAP reporter activity,[1]; [5],0.929
COC(=O)C(CC(C)C)NC(=O)c1ccc(NCC(N)CS)cc1-c1cccc2ccccc12.O=C(O)C(F)(F)F (configuration not stated),NF-kB SEAP reporter activity,[2]; [6],1.25
same,NF-kB SEAP reporter activity,[2]; [7],2.31
CCN(CC)CCCCC(NC(=O)C(CC(C)C)NC(=O)C(C)NC(=O)C(Cc1ccccc1)NC(=O)c1ccc(C(C)(C)C)cc1)C(=O)NC(CO)C(=O)OC (configuration not stated),NF-kB SEAP reporter activity,[2]; [6],1.08
same,NF-kB SEAP reporter activity,[2]; [7],0.945
COC(=O)C(CC(C)C)NC(=O)c1ccc(NCC(N)CS)cc1-c1cccc2ccccc12.O=C(O)C(F)(F)F (configuration not stated) (library stock concentration (final ~1000-fold dilution): 10 mM),NF-kB SEAP reporter activity,[1]; agonist: LPS (TLR4) 0.1 ug/mL,3.82
same,NF-kB SEAP reporter activity,[1]; [3],2.38
same,NF-kB SEAP reporter activity,[1]; [4],1.5
same,NF-kB SEAP reporter activity,[1]; [5],2.19
COC(=O)C(CCSC)NC(=O)c1ccc(NCC(N)CS)cc1-c1ccccc1.Cl (configuration not stated),NF-kB SEAP reporter activity,[2]; [6],1.13
same,NF-kB SEAP reporter activity,[2]; [7],1.22
C=C(C)C1CCC2(C(=O)OC3OC(COC4OC(CO)C(OC5OC(C)C(O)C(O)C5O)C(O)C4O)C(O)C(O)C3O)CCC3(C)C(CCC4C5(C)CCC(OC6OCC(O)C(O)C6OC6OC(C)C(O)C(O)C6O)C(C)(CO)C5CCC43C)C12 (configuration not stated) (library stock concentration (final ~1000-fold dilution): 2 mM),NF-kB SEAP reporter activity,[1]; agonist: LPS (TLR4) 0.1 ug/mL,1
same,NF-kB SEAP reporter activity,[1]; [3],1.09
same,NF-kB SEAP reporter activity,[1]; [4],1.17
same,NF-kB SEAP reporter activity,[1]; [5],1.16
C=C(C)C1CCC2(C(=O)OC3OC(COC4OC(CO)C(OC5OC(C)C(O)C(O)C5O)C(O)C4O)C(O)C(O)C3O)CCC3(C)C(CCC4C5(C)CCC(OC6OCC(O)C(O)C6OC6OC(C)C(O)C(O)C6O)C(C)(CO)C5CCC43C)C12 (configuration not stated),NF-kB SEAP reporter activity,[2]; [8],0.946
same,NF-kB SEAP reporter activity,[2]; [9],1.07
Cn1cc(-c2cnn3c(N)c(Br)c(C4CCCNC4)nc23)cn1 (configuration not stated) (library stock concentration (final ~1000-fold dilution): 2 mM),NF-kB SEAP reporter activity,[1]; agonist: LPS (TLR4) 0.1 ug/mL,1.31
same,NF-kB SEAP reporter activity,[1]; [3],1.04
same,NF-kB SEAP reporter activity,[1]; [4],1.04
same,NF-kB SEAP reporter activity,[1]; [5],1.19
Cn1cc(-c2cnn3c(N)c(Br)c(C4CCCNC4)nc23)cn1 (configuration not stated),NF-kB SEAP reporter activity,[2]; [8],1.09
same,NF-kB SEAP reporter activity,[2]; [9],1.35
Nc1ccn(C2CCC(CO)O2)c(=O)n1 (configuration not stated),NF-kB SEAP reporter activity,[2]; [6],0.994
same,NF-kB SEAP reporter activity,[2]; [7],0.981
Nc1ccn(C2CCC(CO)O2)c(=O)n1 (configuration not stated) (library stock concentration (final ~1000-fold dilution): 10 mM),NF-kB SEAP reporter activity,[1]; agonist: LPS (TLR4) 0.1 ug/mL,0.913
same,NF-kB SEAP reporter activity,[1]; [3],1
same,NF-kB SEAP reporter activity,[1]; [4],0.95
same,NF-kB SEAP reporter activity,[1]; [5],1.15
Nc1cc(F)ccc1NC(=O)/C=C/c1cnn(C/C=C/c2ccccc2)c1 (library stock concentration (final ~1000-fold dilution): 10 mM),NF-kB SEAP reporter activity,[1]; agonist: LPS (TLR4) 0.1 ug/mL,0.995
same,NF-kB SEAP reporter activity,[1]; [3],1.12
same,NF-kB SEAP reporter activity,[1]; [4],0.405
same,NF-kB SEAP reporter activity,[1]; [5],0.419
Cn1cc(-c2ccc(S(=O)(=O)n3ccc(/C=C/C(=O)Nc4ccccc4N)c3)cc2)cn1,NF-kB SEAP reporter activity,"[2]; library stock concentration (final ~1000-fold dilution): 10 mM, cytotoxicity flag (confluency mask): cytotoxic (confluency <70% of control), agonist: Imiquimod (TLR7) […]",1.68
same,NF-kB SEAP reporter activity,"[2]; library stock concentration (final ~1000-fold dilution): 10 mM, cytotoxicity flag (confluency mask): cytotoxic (confluency <70% of control), agonist: MPLA (TLR4) […]",2.37
